According to publication PMC7862700, “An all-to-all approach to the identification of sequence-specific readers for epigenetic DNA modifications on cytosine”:

Tests used:
Experiment in all cases: DAPPL (digital affinity profiling via proximity ligation, sequencing); 10 mM Tris-HCl pH 7.5, 50 mM NaCl, 1 mM DTT, 4% glycerol, room temperature, 30 min; GST-TFs on glutathione beads, 16-mer random dsDNA library, 0.1% formaldehyde crosslink after washing; high values mean tight binding
FLI1 = molecular target: T1, FLI1 (Homo sapiens, UniProt Q01543 1-452); conditions: protein: recombinant; tags: N-terminal GST; dsDNA, one strand shown
T1 sequence: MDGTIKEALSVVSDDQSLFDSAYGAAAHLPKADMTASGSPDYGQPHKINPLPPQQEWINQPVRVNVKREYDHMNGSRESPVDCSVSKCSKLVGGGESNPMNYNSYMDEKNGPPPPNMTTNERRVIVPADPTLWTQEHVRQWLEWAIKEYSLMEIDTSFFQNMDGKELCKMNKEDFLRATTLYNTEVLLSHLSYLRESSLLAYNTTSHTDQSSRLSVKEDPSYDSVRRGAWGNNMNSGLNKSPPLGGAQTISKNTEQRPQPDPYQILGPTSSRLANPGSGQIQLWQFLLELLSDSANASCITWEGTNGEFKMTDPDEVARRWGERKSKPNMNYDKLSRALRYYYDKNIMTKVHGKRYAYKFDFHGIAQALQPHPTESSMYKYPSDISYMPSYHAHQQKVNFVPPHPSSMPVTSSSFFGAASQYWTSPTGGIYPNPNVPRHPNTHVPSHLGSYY
Procedure, shortened: (§1)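 In yeast, human transcription factors were expressed with a GST fusion, then pulled down on glutathione beads and given DNA barcodes. Pooled with a tag-only sample, they were exposed to 200 nmole of a 16-mer random double-stranded DNA library (Tris/NaCl/DTT/glycerol buffer, room temperature, 30 min), washed, crosslinked with 0.1% formaldehyde, proximity-ligated using BsaI/T4 ligase for 1 h at 37 °C, PCR-amplified and read on an Illumina NextSeq500. Each hexamer's frequency of reads for a factor, divided by the matching frequency for the tag-only sample, gives the binding signal.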

ELK1 = molecular target: T2, ELK1 (Homo sapiens, UniProt P19419 1-428); conditions: protein: recombinant; tags: N-terminal GST; dsDNA, one strand shown
T2 sequence: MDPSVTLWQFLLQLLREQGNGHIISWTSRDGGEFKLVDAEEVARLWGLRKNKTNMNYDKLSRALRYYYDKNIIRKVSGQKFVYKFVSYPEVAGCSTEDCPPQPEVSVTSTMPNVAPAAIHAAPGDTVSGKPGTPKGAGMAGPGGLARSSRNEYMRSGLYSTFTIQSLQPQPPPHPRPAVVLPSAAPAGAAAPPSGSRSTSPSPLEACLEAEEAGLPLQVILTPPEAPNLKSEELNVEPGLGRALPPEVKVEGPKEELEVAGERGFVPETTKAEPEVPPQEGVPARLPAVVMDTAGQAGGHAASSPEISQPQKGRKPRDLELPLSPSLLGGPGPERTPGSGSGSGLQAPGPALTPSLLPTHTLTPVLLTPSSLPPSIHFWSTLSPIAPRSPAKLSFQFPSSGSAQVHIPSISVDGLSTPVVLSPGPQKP
Procedure, shortened: as §1

GABPA = molecular target: T3, GABPA (Homo sapiens, UniProt Q06546 1-454); conditions: protein: recombinant; tags: N-terminal GST; dsDNA, one strand shown
T3 sequence: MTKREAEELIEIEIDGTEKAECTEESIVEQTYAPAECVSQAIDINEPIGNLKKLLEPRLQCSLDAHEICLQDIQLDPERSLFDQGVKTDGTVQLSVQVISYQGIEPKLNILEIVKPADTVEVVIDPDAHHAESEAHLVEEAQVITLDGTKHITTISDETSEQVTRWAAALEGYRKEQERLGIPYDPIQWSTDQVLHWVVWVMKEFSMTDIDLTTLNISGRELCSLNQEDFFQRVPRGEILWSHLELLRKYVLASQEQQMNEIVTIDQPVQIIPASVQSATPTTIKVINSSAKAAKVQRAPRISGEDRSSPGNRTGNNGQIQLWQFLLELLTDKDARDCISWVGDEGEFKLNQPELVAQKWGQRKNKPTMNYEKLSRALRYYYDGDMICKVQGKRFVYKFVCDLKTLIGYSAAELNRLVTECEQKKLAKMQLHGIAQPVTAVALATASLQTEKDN
Procedure, shortened: as §1

ERG = molecular target: T4, ERG (Homo sapiens, UniProt P11308 1-479); conditions: protein: recombinant; tags: N-terminal GST; dsDNA, one strand shown
T4 sequence: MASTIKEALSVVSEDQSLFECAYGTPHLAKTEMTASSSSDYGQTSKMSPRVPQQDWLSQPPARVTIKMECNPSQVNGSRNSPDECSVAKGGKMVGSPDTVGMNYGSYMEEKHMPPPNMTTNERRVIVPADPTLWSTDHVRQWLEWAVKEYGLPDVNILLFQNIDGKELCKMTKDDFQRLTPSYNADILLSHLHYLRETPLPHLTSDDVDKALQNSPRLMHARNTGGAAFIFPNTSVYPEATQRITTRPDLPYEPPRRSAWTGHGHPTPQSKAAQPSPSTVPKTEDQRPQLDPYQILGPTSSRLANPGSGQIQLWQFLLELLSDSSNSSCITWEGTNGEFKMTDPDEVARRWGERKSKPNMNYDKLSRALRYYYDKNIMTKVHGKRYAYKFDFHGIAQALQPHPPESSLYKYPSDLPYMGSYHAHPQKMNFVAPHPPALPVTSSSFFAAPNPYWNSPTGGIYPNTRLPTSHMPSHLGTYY
Procedure, shortened: as §1

ELF1 = ELF1 (Homo sapiens, UniProt P32519 1-619); conditions: protein: recombinant; tags: N-terminal GST; dsDNA, one strand shown
Sequence of ELF1 (P32519 whole entry): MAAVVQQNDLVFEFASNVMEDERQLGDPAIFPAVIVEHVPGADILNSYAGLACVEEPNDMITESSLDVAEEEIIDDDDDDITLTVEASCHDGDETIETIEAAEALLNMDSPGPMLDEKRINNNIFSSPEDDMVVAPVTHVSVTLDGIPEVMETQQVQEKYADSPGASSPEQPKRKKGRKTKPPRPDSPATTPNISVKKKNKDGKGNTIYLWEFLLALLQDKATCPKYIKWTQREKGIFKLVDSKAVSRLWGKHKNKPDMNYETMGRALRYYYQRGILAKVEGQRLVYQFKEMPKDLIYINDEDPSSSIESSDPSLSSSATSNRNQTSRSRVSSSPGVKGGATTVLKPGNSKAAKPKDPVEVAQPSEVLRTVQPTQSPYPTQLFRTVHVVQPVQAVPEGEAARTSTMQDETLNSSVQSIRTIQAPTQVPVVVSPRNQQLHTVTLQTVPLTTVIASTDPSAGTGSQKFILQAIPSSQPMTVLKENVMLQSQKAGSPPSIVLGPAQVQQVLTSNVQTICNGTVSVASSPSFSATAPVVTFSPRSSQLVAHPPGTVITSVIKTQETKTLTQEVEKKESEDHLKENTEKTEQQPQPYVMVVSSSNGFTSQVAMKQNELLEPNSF
Procedure, shortened: as §1

EHF = molecular target: T5, EHF (Homo sapiens, UniProt Q9NZC4 1-300); conditions: protein: recombinant; tags: N-terminal GST; dsDNA, one strand shown
T5 sequence: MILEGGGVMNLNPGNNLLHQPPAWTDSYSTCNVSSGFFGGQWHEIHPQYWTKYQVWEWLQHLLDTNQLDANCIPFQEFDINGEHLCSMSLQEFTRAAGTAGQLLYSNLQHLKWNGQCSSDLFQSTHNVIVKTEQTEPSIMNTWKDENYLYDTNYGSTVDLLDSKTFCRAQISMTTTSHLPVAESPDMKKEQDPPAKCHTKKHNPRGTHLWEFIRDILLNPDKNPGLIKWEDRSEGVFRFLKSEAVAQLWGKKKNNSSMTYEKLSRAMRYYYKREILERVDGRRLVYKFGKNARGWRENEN
Procedure, shortened: as §1

SPI1 = SPI1 (Homo sapiens, UniProt P17947 1-270); conditions: protein: recombinant; tags: N-terminal GST; dsDNA, one strand shown
Procedure, shortened: as §1

SPIB = SPIB (Homo sapiens, UniProt Q01892 1-262); conditions: protein: recombinant; tags: N-terminal GST; dsDNA, one strand shown
Sequence of SPIB (Q01892 whole entry): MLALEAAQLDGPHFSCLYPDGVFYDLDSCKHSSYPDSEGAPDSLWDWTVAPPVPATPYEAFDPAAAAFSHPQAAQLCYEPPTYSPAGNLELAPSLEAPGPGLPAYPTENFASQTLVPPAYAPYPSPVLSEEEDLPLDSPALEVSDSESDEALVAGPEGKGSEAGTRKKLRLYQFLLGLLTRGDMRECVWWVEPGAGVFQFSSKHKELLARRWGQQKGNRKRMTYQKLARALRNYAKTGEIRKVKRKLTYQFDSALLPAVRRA
Procedure, shortened: as §1

ELK3 = molecular target: T6, ELK3 (Homo sapiens, UniProt P41970 1-407); conditions: protein: recombinant; tags: N-terminal GST; dsDNA, one strand shown
T6 sequence: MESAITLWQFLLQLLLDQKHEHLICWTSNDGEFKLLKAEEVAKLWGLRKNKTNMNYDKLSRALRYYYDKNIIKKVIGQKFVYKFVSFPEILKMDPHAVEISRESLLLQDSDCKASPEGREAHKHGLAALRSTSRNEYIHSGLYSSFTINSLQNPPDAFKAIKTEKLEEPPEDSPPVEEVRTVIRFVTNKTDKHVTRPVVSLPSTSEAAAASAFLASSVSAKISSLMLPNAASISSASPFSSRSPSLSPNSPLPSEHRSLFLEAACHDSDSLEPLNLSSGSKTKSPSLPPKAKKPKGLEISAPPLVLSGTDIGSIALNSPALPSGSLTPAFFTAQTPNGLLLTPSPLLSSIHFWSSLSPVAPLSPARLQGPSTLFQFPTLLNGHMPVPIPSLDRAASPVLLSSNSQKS
Procedure, shortened: as §1

FEV = molecular target: T7, FEV (Homo sapiens, UniProt Q99581 1-238); conditions: protein: recombinant; tags: N-terminal GST; dsDNA, one strand shown
T7 sequence: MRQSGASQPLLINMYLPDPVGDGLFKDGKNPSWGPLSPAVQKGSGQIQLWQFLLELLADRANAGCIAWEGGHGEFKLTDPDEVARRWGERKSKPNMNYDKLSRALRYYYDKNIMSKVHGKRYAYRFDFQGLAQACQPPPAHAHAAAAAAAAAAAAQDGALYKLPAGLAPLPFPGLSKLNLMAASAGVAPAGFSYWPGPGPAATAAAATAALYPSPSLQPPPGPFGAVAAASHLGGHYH
Procedure, shortened: as §1

ETV5 = ETV5 (Homo sapiens, UniProt P41161 1-510); conditions: protein: recombinant; tags: N-terminal GST; dsDNA, one strand shown
Sequence of ETV5 (P41161 whole entry): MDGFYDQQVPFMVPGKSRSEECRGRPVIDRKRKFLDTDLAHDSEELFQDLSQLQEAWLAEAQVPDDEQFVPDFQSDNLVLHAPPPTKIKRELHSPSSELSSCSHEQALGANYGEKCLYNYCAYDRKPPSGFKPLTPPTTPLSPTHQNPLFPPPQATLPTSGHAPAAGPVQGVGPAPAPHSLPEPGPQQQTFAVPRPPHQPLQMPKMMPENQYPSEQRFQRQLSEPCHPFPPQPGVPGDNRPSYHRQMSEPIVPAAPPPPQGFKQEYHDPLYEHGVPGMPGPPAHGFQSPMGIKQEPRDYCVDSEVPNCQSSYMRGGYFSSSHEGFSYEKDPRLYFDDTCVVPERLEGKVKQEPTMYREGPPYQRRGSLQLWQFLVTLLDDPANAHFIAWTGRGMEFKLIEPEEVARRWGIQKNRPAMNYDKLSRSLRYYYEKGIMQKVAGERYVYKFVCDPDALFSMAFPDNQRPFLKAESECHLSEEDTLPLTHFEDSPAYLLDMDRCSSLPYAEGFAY
Procedure, shortened: as §1

HSF1 = HSF1 (Homo sapiens, UniProt Q00613 1-529); conditions: protein: recombinant; tags: N-terminal GST; chain copies: 3; dsDNA, one strand shown
Sequence of HSF1 (Q00613 whole entry): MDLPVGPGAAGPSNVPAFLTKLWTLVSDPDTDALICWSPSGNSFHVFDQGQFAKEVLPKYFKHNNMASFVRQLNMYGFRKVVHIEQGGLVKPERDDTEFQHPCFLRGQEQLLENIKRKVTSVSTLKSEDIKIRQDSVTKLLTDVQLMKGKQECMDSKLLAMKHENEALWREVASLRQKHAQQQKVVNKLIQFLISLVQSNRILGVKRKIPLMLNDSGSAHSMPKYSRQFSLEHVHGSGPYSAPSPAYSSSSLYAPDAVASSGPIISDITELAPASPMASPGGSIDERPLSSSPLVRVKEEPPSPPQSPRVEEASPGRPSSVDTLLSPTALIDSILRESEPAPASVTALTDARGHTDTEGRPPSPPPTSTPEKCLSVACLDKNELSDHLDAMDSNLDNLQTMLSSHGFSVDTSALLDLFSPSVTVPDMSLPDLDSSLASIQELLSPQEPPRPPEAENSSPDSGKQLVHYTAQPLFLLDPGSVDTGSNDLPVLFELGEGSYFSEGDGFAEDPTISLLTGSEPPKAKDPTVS
Procedure, shortened: as §1

ELF4 = ELF4 (Homo sapiens, UniProt Q99607 1-663); conditions: protein: recombinant; tags: N-terminal GST; dsDNA, one strand shown
Sequence of ELF4 (Q99607 whole entry): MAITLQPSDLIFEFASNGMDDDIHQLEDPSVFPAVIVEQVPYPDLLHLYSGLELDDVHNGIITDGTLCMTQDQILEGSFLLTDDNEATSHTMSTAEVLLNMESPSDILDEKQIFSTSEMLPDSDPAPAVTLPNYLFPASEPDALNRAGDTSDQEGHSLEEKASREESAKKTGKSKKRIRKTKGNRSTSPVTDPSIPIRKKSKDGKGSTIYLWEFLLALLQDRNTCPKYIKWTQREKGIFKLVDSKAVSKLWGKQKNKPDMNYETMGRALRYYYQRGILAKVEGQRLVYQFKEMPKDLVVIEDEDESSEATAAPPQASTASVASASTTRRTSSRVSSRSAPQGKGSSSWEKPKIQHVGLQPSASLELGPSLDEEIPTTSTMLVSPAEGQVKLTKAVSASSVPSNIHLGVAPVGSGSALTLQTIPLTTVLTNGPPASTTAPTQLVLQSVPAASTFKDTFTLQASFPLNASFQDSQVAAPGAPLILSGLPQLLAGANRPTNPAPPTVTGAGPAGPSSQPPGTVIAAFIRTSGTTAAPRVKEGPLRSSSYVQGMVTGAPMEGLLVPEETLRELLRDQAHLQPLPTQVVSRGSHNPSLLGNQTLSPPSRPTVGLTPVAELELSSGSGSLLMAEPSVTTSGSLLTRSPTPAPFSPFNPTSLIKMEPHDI
Procedure, shortened: as §1

ELK4 = molecular target: T8, ELK4 (Homo sapiens, UniProt P28324-2 1-405); conditions: protein: recombinant; tags: N-terminal GST; dsDNA, one strand shown
T8 sequence: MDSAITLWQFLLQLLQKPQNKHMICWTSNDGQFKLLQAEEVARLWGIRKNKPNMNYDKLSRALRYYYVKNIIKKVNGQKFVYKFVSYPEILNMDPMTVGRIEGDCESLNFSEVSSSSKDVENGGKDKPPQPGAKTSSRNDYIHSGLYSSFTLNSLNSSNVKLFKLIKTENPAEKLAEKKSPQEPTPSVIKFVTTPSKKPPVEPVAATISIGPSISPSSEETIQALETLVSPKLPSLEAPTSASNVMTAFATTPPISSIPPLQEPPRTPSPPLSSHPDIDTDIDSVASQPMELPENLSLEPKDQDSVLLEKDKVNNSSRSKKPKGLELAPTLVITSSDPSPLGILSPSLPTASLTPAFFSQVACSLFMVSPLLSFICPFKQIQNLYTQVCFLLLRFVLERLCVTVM
Procedure, shortened: as §1

ELF3 = molecular target: T9, ELF3 (Homo sapiens, UniProt P78545 1-371); conditions: protein: recombinant; tags: N-terminal GST; dsDNA, one strand shown
T9 sequence: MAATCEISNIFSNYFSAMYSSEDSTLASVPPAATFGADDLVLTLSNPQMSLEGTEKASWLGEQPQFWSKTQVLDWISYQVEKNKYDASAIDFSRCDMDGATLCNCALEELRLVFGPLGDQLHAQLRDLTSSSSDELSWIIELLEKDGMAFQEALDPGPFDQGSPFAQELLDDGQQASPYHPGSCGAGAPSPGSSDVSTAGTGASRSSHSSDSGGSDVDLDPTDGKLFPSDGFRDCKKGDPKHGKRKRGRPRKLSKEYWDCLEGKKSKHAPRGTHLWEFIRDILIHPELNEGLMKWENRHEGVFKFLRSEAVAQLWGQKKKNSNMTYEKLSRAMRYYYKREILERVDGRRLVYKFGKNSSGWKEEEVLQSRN
Procedure, shortened: as §1

CRX = CRX (Homo sapiens, UniProt O43186 1-299); conditions: protein: recombinant; tags: N-terminal GST; dsDNA, one strand shown
Sequence of CRX (O43186 whole entry): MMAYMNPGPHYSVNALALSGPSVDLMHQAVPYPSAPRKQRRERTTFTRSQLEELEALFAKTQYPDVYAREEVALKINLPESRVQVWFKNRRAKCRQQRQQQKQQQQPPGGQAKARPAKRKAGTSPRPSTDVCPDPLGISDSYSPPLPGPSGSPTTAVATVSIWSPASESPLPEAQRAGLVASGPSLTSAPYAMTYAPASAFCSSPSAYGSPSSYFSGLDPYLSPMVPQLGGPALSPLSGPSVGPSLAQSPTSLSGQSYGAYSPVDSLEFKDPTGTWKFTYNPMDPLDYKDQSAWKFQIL
Procedure, shortened: as §1

ETV1 = ETV1 (Homo sapiens, UniProt P50549 1-477); conditions: protein: recombinant; tags: N-terminal GST; dsDNA, one strand shown
Sequence of ETV1 (P50549 whole entry): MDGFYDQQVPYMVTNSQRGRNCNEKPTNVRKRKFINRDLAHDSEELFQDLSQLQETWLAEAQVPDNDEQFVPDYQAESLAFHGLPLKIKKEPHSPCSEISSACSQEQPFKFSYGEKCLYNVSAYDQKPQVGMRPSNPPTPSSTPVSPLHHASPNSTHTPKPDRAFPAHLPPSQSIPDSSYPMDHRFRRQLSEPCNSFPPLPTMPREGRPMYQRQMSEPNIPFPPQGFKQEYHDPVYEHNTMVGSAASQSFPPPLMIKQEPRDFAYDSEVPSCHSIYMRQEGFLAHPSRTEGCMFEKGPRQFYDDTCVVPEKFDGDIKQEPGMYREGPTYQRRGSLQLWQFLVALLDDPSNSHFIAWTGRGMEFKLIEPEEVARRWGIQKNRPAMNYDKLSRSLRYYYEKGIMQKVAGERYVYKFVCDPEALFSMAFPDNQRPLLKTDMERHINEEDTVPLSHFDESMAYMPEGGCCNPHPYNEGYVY
Procedure, shortened: as §1

## CGGCTA
FLI1
  binding signal: 1.16 fold enrichment (6-mer frequency, TF over GST control)
ELK1
  binding signal: 1.14 fold enrichment (6-mer frequency, TF over GST control)
GABPA
  binding signal: 1.1 fold enrichment (6-mer frequency, TF over GST control)
ERG
  binding signal: 1.1 fold enrichment (6-mer frequency, TF over GST control)
ELF1
  binding signal: 1.15 fold enrichment (6-mer frequency, TF over GST control)
EHF
  binding signal: 1.13 fold enrichment (6-mer frequency, TF over GST control)
SPI1
  binding signal: 1.16 fold enrichment (6-mer frequency, TF over GST control)
SPIB
  binding signal: 1.21 fold enrichment (6-mer frequency, TF over GST control)
ELK3
  binding signal: 1.02 fold enrichment (6-mer frequency, TF over GST control)
FEV
  binding signal: 1.23 fold enrichment (6-mer frequency, TF over GST control)
ETV5
  binding signal: 1.19 fold enrichment (6-mer frequency, TF over GST control)
HSF1
  binding signal: 1.07 fold enrichment (6-mer frequency, TF over GST control)
ELF4
  binding signal: 1.07 fold enrichment (6-mer frequency, TF over GST control)
ELK4
  binding signal: 1.11 fold enrichment (6-mer frequency, TF over GST control)
ELF3
  binding signal: 1.05 fold enrichment (6-mer frequency, TF over GST control)
CRX
  binding signal: 1.18 fold enrichment (6-mer frequency, TF over GST control)
ETV1
  binding signal: 1.2 fold enrichment (6-mer frequency, TF over GST control)
